The entries come from a sample that favours hits as a whole.
C diff HTS: C. difficile growth inhibitors, primary screen, HTS; growth activity, negative = inhibition, % at 16 µg/mL (by protocol); Clostridium difficile clinical isolate growth, OD600, 24 h; stronger effect = lower value; 86,000 tested, 0.25% active;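 active means mean growth activity at or below -80% and every replicate also at or below -80%; inconclusive means mean at or below -80% but some replicate above -80%; inactive means mean growth activity above -80%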;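 further: 0% = DMSO wells and -100% = levofloxacin 16 µg/mL wells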
T cruzi growth-1: T. cruzi intracellular proliferation inhibitors, primary screen, cell-based, beta-gal Tulahuen parasites, NIH3T3 host, luminescence | T. cruzi beta-gal in NIH3T3, GalScreen luminescence, 90 h | inhibition, % at 8.34 µM | 77,000 tested, 5.9% active | AID 624255, 2012;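 active means mean inhibition above about 93%, with at least 55% of replicates each passing it, limit read from the data, passing the limit was not always enough; inconclusive means only one of those two conditions holds; inactive means neither condition holds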
T cruzi growth-2: T. cruzi intracellular proliferation inhibitors, confirmation, cell-based, NIH3T3 host, beta-gal parasite, luminescence, cherry-pick; shares compounds with T cruzi growth-1; T. cruzi beta-gal in NIH3T3, GalScreen luminescence, 90 h; 5,600 tested, 72% active; inhibition, % at 8.35 µM;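 active means mean replicate inhibition above about 95% and at least 55% of replicates individually reaching it, limit read from the data; inconclusive means only one of the two criteria is met; inactive means neither criterion is met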
T cruzi growth-3: inhibitors of intracellular T. cruzi replication, confirmation, NIH3T3 host cells, beta-gal parasites, cherry-pick, set 2; shares compounds with T cruzi growth-1; T. cruzi beta-gal in NIH3T3, GalScreen luminescence, 90 h; inhibition, % at 2.09 µM; 5,600 tested, 21% active; AID 651740, 2012;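 active means mean inhibition above about 95%, with at least 55% of replicates also reaching it, limit read from the data; inconclusive means meets just one of the two conditions; inactive means meets neither condition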;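 further: plate controls were neutral control median for no effect and positive control median for full effect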
3T3 cytotox: cytotoxicity in mouse NIH/3T3 fibroblasts, confirmation, cytotoxicity control for T. cruzi proliferation inhibitor project, cell-based, cherry-pick, single point; shares compounds with T cruzi growth-1; NIH/3T3 viability, CellTiter-Glo ATP luminescence, 90 h; cytotoxicity (signal decrease), % at 8.35 µM; 5,600 tested, 14% active;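 active means mean signal decrease across replicates above about 35% based on untreated-well scatter, with enough replicates individually passing, limit read from the data; inconclusive means no rule stated though some were filed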;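 further: 0% = median of neutral control wells and 100% = median of positive control wells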
3T3 cytotox 2: NIH/3T3 fibroblast cytotoxicity, confirmation, cytotoxicity control, cell-based, cherry-pick, single point, set 2 | NIH/3T3 viability, CellTiter-Glo ATP luminescence, 90 h | 5,600 tested, 56% active | AID 651744, 2012 | inhibition, % at 24.9 µM | shares compounds with T cruzi growth-1;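 active means mean loss of cell viability signal at or above a set limit, and enough replicates individually reaching it; inconclusive means meets only the mean limit or only the replicate share; inactive means meets neither condition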;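 further: 0% = median of neutral control wells and 100% = median of positive control wells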
The depositor's hits bear a star; u = inconclusive; x = not tested or not shown.

SMILES | C diff HTS | T cruzi growth-1 | T cruzi growth-2 | T cruzi growth-3 | 3T3 cytotox | 3T3 cytotox 2
CC(C)CC#Cc1ccc2c(c1)O[C@H](CN(C)C(=O)C1CCOCC1)[C@H](C)CN([C@H](C)CO)S2(=O)=O | 10.6 | 83.6 | x | x | x | x
Cc1ccccc1S(=O)(=O)N1CC[C@@H]2[C@H]1c1cc(-c3cccc(C#N)c3)ccc1N[C@@H]2CO | 0.7 | 23.9 | x | x | x | x
CNC(=O)C[C@@H]1CC[C@@H]2[C@H](COc3ccc(NC(=O)C4CCCCC4)cc3C(=O)N2C)O1 | 1.4 | 41.9 | x | x | x | x
CCCC#Cc1cnc2c(c1)C(=O)N([C@@H](C)CO)C[C@H](C)[C@@H](CN(C)C(=O)Nc1ccccc1F)O2 | -13.5 | -2.1 | x | x | x | x
CCCC#Cc1ccc2c(c1)O[C@@H](CN(C)Cc1ccc3c(c1)OCO3)[C@H](C)CN([C@H](C)CO)S2(=O)=O | 30.2 | 100.7* | u | 103.7* | 59.2* | 102.8*
C[C@@H]1CCCCO[C@@H](CN(C)CC2CC2)[C@@H](C)CN([C@H](C)CO)C(=O)c2cc(NS(=O)(=O)c3ccc(Cl)cc3)ccc2O1 | -2.0 | 28.4 | x | x | x | x
CN1CCN(C(=O)C[C@H]2C[C@H]3c4cc(NC(=O)NC5CCCCC5)ccc4O[C@H]3[C@H](CO)O2)CC1 | x | 20.7 | x | x | x | x
CNC[C@H]1Oc2ccc(NS(C)(=O)=O)cc2C(=O)N([C@H](C)CO)C[C@@H]1C | 1.7 | -9.1 | x | x | x | x
COc1ccccc1NC(=O)Nc1ccc2c(c1)C(=O)N(C)C[C@@H](OC)[C@H](C)CN(Cc1ccccc1Cl)[C@H](C)CO2 | 0.4 | 108.7* | 107.7* | 113.1* | 10.1 | 7.9
C[C@H](CO)N1C[C@H](C)[C@@H](CN(C)C(=O)Cc2ccncc2)Oc2cc(C#CC3CCCCC3)ccc2S1(=O)=O | x | 86.5 | x | x | x | x
CN(C)CC(=O)N1CCCCN2[C@H](CO)[C@H](c3ccc(-c4cccnc4)cc3)[C@@H]2C1 | 5.2 | 63.8 | x | x | x | x
CCCN(C)C[C@H]1OCCCC[C@@H](C)Oc2ccc(NS(C)(=O)=O)cc2C(=O)N([C@H](C)CO)C[C@@H]1C | 3.0 | 37.9 | x | x | x | x
CC(C)C(=O)Nc1ccc2c(c1)C(=O)N(C)[C@@H]1CC[C@@H](CC(=O)Nc3ccccc3)O[C@H]1CO2 | -6.0 | 22.3 | x | x | x | x
Cc1noc(C)c1NC(=O)Nc1cccc2c1O[C@@H](CN(C)Cc1ccncc1)[C@H](C)CN([C@@H](C)CO)C2=O | -3.0 | 109.7* | -1.7 | -0.4 | -6.2 | -7.6
C[C@H](CO)N1C[C@H](C)[C@@H](CN(C)Cc2ccncc2)Oc2cc(C#C[C@@H](C)O)ccc2S1(=O)=O | 2.5 | 75.0 | x | x | x | x
CN1C[C@H]2[C@@H](c3ccccc31)[C@H](CO)N2C(=O)C1CCCCC1 | -2.5 | 75.9 | x | x | x | x
COc1ccccc1C#Cc1ccc([C@@H]2[C@H]3CN(CCC(F)(F)F)CCCCN3[C@H]2CO)cc1 | 8.5 | 97.5* | 96.8* | 100.8* | 61.5* | 106.5*
CO[C@H]1CN(C)C(=O)c2cc(NS(=O)(=O)c3ccccc3)ccc2OC[C@@H](C)N(Cc2cccnc2)C[C@H]1C | x | 96.8* | 100.9* | 47.3 | 5.0 | 35.2*
COc1ccc(NC(=O)Nc2ccc3c(c2)C(=O)N([C@@H](C)CO)C[C@@H](C)[C@H](CN(C)Cc2ccc4c(c2)OCO4)OCCCC[C@@H](C)O3)cc1 | 1.7 | 91.2 | x | x | x | x
Cc1ccc(S(=O)(=O)N(C)C[C@@H]2Oc3cc(Br)ccc3S(=O)(=O)N([C@@H](C)CO)C[C@H]2C)cc1 | 0.1 | x | x | x | x | x
N#C[C@H]1[C@@H](c2ccc(C#CC3CCCC3)cc2)[C@@H](CO)N1S(=O)(=O)Cc1ccccc1 | -13.4 | 89.5 | x | x | x | x
COc1ccc(CN(C)C[C@@H]2Oc3c(NC(=O)c4ccncc4)cccc3C(=O)N([C@@H](C)CO)C[C@H]2C)cc1 | -1.3 | 105.3* | 85.6 | 79.5 | 22.5 | 26.2*
CC(C)CC#Cc1ccc2c(c1)O[C@H](CN(C)C(=O)c1ccccc1)[C@@H](C)CN([C@@H](C)CO)S2(=O)=O | 7.3 | 122.4* | 102.5* | 93.0 | 33.7 | 104.9*
Cc1ccccc1S(=O)(=O)N1CC[C@@H]2[C@@H](CO)N(C)c3ccc(Br)cc3[C@@H]21 | 2.7 | u | 99.9* | 34.8 | -1.9 | 106.0*
CO[C@H]1CN(C)C(=O)c2cc(NC(=O)Nc3cc(F)ccc3F)ccc2OC[C@H](C)N(C(=O)c2ccccn2)C[C@@H]1C | -0.2 | -53.0 | x | x | x | x
SMILES | C diff HTS | T cruzi growth-1 | T cruzi growth-2 | T cruzi growth-3 | 3T3 cytotox | 3T3 cytotox 2
N#C[C@H]1[C@H](c2ccc(C#Cc3ccc(F)cc3)cc2)[C@H](CO)N1C(=O)C1CCCC1 | -1.6 | 103.8* | 100.5* | 71.0 | -7.7 | 81.7*
C[C@@H]1CN([C@H](C)CO)C(=O)c2cc(C#CC3CCCC3)cnc2O[C@H]1CN(C)C(=O)Nc1ccccc1 | -5.8 | 99.2* | 104.0* | 42.9 | -5.8 | 2.3
C[C@H]1CN([C@@H](C)CO)S(=O)(=O)c2ccc(C#Cc3ccccc3)cc2O[C@@H]1CN(C)C | 5.3 | 101.5* | 105.1* | 40.5 | 4.7 | 103.4*
CC(=O)N(C)C[C@@H]1Oc2cc(C#CC3CCCCC3)ccc2S(=O)(=O)N([C@@H](C)CO)C[C@H]1C | -21.0 | 84.2 | x | x | x | x
CC(C)NC(=O)N1[C@@H](C#N)[C@H](c2ccc(C#CC3CCCC3)cc2)[C@@H]1CO | 1.0 | 99.6* | 105.5* | 49.9 | -0.5 | 51.8*
Cc1ccc(-c2ccc3c(c2)O[C@H](CN(C)C(=O)NC(C)C)[C@@H](C)CN([C@@H](C)CO)S3(=O)=O)cc1 | -7.8 | 26.7 | x | x | x | x
C[C@H](CO)N1C[C@H](C)[C@@H](CN(C)C(=O)c2ccc(F)cc2)Oc2cc(-c3cccc(C#N)c3)ccc2S1(=O)=O | -7.2 | 47.7 | x | x | x | x
COc1cccc(NC(=O)C[C@@H]2CC[C@H]3[C@H](COc4ccc(NC(=O)C5CCC5)cc4C(=O)N3C)O2)c1 | -4.1 | x | x | x | x | x
CC(C)NC(=O)Nc1ccc2c(c1)C(=O)N([C@@H](C)CO)C[C@H](C)[C@@H](CN(C)Cc1ccc3c(c1)OCO3)OCCCC[C@@H](C)O2 | 1.7 | 59.1 | x | x | x | x
CC(=O)N(C)C[C@H]1Oc2cc(C#CC3CCCC3)ccc2S(=O)(=O)N([C@H](C)CO)C[C@H]1C | -4.7 | 101.8* | 96.1* | 84.4 | -1.9 | 62.0*
